Holding throughout (assay): DAPPL (digital affinity profiling via proximity ligation, sequencing); 10 mM Tris-HCl pH 7.5, 50 mM NaCl, 1 mM DTT, 4% glycerol, room temperature, 30 min; GST-TFs on glutathione beads, 16-mer random dsDNA library, 0.1% formaldehyde crosslink after washing; high values mean tight binding
The target in one test is T1, FLI1 (Homo sapiens, UniProt Q01543 1-452).
T1 sequence: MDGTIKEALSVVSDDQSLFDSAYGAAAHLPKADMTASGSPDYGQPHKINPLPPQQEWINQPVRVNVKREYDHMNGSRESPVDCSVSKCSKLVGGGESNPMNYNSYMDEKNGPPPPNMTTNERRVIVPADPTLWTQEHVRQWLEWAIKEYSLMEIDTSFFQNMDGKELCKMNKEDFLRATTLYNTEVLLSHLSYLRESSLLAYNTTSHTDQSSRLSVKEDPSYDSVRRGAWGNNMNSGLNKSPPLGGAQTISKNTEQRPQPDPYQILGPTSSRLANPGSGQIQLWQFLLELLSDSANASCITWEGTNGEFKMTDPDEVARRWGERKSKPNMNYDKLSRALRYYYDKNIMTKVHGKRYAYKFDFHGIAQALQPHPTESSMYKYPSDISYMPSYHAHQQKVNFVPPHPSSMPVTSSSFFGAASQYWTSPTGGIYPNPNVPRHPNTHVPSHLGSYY
The settings on record: protein: recombinant; tags: N-terminal GST; dsDNA, one strand shown. An outline of the steps:
(§1)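 Binding signal is each hexamer's read frequency for a factor divided by its frequency in the tag-only sample. The factors were GST-fused human transcription factors from yeast, captured on glutathione beads, DNA-barcoded and pooled with that sample. Pools were incubated with 200 nmole of a random double-stranded 16-mer DNA library in Tris/NaCl/DTT/glycerol buffer at room temperature for 30 min, then washed, crosslinked with 0.1% formaldehyde, proximity-ligated with BsaI/T4 ligase (1 h, 37 °C), PCR-amplified and sequenced on an Illumina NextSeq500.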

The target of the next test is T2, ELK1 (Homo sapiens, UniProt P19419 1-428).
T2 sequence: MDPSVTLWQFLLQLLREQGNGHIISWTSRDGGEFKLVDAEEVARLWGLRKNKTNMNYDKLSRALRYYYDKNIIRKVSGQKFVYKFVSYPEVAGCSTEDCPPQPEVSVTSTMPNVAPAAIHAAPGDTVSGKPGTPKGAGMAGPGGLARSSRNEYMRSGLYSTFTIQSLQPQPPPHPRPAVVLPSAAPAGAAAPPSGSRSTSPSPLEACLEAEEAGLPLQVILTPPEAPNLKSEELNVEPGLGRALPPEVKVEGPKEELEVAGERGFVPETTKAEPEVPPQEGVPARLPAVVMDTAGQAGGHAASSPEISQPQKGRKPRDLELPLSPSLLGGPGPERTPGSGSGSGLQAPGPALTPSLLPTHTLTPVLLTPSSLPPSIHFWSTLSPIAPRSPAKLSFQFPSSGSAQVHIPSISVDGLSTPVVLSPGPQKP
The settings on record: protein: recombinant; tags: N-terminal GST; dsDNA, one strand shown. An outline of the steps:
as §1

The target of the next test is T3, GABPA (Homo sapiens, UniProt Q06546 1-454).
T3 sequence: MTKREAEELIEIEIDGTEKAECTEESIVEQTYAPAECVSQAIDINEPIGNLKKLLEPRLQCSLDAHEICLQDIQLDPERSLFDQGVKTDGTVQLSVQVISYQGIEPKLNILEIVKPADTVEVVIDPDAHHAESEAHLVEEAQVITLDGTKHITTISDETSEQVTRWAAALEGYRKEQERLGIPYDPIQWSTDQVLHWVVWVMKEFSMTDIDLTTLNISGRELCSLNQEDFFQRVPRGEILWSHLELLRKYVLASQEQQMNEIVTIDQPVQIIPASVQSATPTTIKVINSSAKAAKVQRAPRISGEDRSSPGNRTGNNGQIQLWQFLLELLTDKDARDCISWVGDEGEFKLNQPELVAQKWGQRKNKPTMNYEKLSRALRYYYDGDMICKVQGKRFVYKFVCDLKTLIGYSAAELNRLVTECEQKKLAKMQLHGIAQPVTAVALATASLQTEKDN
To be noted: protein: recombinant; tags: N-terminal GST; dsDNA, one strand shown. In short, it runs like this: as §1

The next test concerns the target T4, ERG (Homo sapiens, UniProt P11308 1-479).
T4 sequence: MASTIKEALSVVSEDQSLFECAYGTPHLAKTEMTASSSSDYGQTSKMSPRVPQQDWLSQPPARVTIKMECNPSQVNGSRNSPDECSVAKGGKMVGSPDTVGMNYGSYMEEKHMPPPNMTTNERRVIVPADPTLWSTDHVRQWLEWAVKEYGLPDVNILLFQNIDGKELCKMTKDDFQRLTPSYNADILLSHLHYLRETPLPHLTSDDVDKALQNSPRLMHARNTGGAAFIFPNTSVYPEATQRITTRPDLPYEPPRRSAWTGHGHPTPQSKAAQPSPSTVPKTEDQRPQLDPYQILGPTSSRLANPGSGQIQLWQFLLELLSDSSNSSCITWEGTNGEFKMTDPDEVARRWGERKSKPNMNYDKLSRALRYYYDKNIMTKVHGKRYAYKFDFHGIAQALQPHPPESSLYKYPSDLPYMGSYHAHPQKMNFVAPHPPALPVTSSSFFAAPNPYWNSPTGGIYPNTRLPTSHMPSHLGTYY
To be noted: protein: recombinant; tags: N-terminal GST; dsDNA, one strand shown. In short, it runs like this: as §1

A further test has as its target ELF1 (Homo sapiens, UniProt P32519 1-619). To be noted: protein: recombinant; tags: N-terminal GST; dsDNA, one strand shown. In short, it runs like this: as §1
For another test, the target named is T5, EHF (Homo sapiens, UniProt Q9NZC4 1-300).
T5 sequence: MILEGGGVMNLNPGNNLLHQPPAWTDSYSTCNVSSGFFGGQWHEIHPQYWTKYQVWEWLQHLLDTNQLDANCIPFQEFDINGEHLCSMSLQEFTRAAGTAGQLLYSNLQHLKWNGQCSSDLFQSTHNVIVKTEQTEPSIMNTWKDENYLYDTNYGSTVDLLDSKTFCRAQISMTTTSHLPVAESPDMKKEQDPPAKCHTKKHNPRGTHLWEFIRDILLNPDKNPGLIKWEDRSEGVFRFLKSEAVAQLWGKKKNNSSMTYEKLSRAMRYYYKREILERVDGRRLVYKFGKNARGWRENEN
To be noted: protein: recombinant; tags: N-terminal GST; dsDNA, one strand shown. In short, it runs like this:
as §1

The next test addresses SPI1 (Homo sapiens, UniProt P17947 1-270). The settings on record: protein: recombinant; tags: N-terminal GST; dsDNA, one strand shown. An outline of the steps:
as §1

Another test has as its target SPIB (Homo sapiens, UniProt Q01892 1-262). To be noted: protein: recombinant; tags: N-terminal GST; dsDNA, one strand shown. In short, it runs like this:
as §1

A further test addresses T6, ELK3 (Homo sapiens, UniProt P41970 1-407).
T6 sequence: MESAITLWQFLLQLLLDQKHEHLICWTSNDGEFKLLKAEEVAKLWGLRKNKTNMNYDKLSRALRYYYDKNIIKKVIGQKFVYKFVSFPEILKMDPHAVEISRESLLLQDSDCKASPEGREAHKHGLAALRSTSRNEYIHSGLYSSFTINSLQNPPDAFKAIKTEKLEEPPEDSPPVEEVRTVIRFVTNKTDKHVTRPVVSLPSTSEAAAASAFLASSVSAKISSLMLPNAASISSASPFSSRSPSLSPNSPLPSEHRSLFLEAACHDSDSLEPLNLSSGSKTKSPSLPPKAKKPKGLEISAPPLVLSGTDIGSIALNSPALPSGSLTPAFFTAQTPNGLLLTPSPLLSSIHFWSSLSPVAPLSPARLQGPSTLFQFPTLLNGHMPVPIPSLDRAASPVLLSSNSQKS
To be noted: protein: recombinant; tags: N-terminal GST; dsDNA, one strand shown. In short, it runs like this:
as §1

The next test deals with T7, FEV (Homo sapiens, UniProt Q99581 1-238).
T7 sequence: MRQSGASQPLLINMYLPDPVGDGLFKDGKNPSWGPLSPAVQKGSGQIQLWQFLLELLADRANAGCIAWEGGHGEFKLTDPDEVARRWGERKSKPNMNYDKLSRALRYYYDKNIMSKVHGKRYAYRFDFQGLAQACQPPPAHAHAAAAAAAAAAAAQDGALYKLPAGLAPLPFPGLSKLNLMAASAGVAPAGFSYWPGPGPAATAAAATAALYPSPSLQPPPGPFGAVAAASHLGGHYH
The settings on record: protein: recombinant; tags: N-terminal GST; dsDNA, one strand shown. An outline of the steps:
as §1

The next test concerns the target ETV5 (Homo sapiens, UniProt P41161 1-510). The settings on record: protein: recombinant; tags: N-terminal GST; dsDNA, one strand shown. In short, it runs like this:
as §1

The next test addresses HSF1 (Homo sapiens, UniProt Q00613 1-529). The settings on record: protein: recombinant; tags: N-terminal GST; chain copies: 3; dsDNA, one strand shown. An outline of the steps:
as §1

A further test addresses T8, SPIC (Homo sapiens, UniProt Q8N5J4 1-248).
T8 sequence: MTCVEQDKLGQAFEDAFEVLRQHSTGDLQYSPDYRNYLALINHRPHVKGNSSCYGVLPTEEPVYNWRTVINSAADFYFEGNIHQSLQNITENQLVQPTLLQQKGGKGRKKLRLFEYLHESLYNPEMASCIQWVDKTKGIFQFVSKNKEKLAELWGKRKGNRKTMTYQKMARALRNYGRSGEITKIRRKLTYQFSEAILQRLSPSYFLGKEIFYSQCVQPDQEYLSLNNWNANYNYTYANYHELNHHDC
To be noted: protein: recombinant; tags: N-terminal GST; dsDNA, one strand shown. In short, it runs like this: as §1

The next test deals with ELF4 (Homo sapiens, UniProt Q99607 1-663). The settings on record: protein: recombinant; tags: N-terminal GST; dsDNA, one strand shown. In short, it runs like this: as §1
ELF4, sequence (Q99607 whole entry): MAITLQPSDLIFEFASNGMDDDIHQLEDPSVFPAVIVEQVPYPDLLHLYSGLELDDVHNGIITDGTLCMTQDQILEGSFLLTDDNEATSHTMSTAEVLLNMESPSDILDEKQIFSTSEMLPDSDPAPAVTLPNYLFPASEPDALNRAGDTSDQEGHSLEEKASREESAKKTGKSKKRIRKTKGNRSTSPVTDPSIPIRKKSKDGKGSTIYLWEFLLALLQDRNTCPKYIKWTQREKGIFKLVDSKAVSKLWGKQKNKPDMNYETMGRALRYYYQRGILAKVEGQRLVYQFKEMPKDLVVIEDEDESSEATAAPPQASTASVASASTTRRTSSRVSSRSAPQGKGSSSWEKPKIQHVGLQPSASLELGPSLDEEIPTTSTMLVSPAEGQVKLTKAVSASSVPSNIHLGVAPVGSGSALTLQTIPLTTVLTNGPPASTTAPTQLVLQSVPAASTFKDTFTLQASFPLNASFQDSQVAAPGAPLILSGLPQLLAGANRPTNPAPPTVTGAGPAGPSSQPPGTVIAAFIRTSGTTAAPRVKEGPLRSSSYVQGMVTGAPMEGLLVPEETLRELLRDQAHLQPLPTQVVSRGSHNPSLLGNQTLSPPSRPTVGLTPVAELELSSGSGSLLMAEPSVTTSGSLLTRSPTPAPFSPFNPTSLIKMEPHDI
The target in the next test is T9, ELK4 (Homo sapiens, UniProt P28324-2 1-405).
T9 sequence: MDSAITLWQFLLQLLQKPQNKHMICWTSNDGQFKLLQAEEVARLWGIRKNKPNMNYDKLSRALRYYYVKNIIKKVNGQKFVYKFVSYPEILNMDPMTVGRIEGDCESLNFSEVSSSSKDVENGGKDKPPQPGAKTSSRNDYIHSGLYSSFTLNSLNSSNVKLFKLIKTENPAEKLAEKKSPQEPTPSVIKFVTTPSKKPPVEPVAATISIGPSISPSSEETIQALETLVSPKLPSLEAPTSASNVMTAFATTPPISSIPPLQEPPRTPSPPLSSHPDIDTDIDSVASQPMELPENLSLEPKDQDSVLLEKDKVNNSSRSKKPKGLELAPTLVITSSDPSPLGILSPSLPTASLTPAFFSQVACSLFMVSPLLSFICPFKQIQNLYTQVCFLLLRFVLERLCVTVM
The settings on record: protein: recombinant; tags: N-terminal GST; dsDNA, one strand shown. In short, it runs like this:
as §1

In a further test the target is T10, ELF3 (Homo sapiens, UniProt P78545 1-371).
T10 sequence: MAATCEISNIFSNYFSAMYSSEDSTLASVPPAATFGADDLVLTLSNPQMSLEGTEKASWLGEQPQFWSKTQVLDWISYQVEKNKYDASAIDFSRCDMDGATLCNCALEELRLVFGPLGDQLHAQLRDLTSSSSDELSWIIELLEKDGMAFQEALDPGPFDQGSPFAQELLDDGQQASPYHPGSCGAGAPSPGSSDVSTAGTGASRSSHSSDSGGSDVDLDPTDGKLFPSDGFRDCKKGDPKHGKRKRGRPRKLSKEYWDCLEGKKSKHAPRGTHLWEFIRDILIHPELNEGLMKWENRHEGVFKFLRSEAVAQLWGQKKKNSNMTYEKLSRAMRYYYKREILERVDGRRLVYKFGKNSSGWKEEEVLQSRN
To be noted: protein: recombinant; tags: N-terminal GST; dsDNA, one strand shown. In short, it runs like this: as §1

Another test deals with CRX (Homo sapiens, UniProt O43186 1-299). To be noted: protein: recombinant; tags: N-terminal GST; dsDNA, one strand shown. An outline of the steps:
as §1

Another test deals with ETV1 (Homo sapiens, UniProt P50549 1-477). The settings on record: protein: recombinant; tags: N-terminal GST; dsDNA, one strand shown. An outline of the steps:
as §1

Among the data in paper PMC7862700, “An all-to-all approach to the identification of sequence-specific readers for epigenetic DNA modifications on cytosine” are binding signal values, retold here.

CRX, sequence (O43186 whole entry): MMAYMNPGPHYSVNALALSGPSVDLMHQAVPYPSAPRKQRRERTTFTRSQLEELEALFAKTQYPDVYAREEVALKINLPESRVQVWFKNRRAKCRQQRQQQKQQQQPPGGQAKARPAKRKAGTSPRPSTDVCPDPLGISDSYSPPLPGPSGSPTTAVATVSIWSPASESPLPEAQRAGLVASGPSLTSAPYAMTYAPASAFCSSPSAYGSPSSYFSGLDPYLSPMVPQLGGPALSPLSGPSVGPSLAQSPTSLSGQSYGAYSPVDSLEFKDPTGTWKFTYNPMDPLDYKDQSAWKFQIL
ETV5, sequence (P41161 whole entry): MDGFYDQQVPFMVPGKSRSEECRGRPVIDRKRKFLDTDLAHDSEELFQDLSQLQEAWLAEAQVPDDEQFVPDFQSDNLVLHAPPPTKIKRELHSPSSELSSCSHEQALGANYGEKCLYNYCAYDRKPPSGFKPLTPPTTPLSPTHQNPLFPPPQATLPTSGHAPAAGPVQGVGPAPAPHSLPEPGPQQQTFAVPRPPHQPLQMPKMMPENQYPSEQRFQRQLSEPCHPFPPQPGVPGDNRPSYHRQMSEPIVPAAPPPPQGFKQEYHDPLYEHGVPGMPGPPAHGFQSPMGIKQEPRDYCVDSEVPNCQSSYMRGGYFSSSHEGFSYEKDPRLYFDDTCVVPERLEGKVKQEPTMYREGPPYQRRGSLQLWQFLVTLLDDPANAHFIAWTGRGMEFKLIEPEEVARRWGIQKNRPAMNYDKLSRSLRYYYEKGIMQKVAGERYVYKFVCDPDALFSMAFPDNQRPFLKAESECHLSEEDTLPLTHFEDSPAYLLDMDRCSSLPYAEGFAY
ETV1, sequence (P50549 whole entry): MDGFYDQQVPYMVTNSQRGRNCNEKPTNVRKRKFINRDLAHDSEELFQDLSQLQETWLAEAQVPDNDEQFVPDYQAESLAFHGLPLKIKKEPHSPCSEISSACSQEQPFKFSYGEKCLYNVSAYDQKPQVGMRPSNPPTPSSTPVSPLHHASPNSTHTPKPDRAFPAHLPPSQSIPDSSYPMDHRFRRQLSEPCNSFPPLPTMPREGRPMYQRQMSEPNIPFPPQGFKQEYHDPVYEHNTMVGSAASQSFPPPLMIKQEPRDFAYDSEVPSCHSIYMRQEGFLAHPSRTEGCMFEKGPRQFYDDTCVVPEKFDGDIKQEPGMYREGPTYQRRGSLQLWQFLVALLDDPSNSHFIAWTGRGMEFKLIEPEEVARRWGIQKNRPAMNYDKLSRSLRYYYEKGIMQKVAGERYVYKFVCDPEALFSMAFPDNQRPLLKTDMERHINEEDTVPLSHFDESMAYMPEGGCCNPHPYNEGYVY
SPIB, sequence (Q01892 whole entry): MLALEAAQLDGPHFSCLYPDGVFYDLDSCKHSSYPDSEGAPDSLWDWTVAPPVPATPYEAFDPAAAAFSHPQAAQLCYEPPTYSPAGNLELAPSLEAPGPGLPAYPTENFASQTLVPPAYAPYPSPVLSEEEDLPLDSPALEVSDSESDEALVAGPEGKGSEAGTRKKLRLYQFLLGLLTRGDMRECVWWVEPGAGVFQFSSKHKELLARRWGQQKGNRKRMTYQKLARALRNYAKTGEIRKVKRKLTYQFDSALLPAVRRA
ELF1, sequence (P32519 whole entry): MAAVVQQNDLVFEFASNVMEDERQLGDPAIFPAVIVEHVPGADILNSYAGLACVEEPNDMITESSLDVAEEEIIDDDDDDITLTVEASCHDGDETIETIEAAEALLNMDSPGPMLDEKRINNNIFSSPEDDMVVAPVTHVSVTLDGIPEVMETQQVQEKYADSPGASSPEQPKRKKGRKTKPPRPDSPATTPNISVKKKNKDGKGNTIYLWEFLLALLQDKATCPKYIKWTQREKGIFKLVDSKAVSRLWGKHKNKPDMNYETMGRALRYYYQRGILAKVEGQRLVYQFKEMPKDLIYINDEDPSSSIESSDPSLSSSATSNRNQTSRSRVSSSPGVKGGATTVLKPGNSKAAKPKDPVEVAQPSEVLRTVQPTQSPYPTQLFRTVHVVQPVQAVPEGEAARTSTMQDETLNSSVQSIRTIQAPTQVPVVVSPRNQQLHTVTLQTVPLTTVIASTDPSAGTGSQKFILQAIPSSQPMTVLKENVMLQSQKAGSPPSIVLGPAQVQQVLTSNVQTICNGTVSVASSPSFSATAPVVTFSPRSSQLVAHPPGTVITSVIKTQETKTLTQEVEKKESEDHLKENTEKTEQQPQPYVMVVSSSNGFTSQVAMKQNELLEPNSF
HSF1, sequence (Q00613 whole entry): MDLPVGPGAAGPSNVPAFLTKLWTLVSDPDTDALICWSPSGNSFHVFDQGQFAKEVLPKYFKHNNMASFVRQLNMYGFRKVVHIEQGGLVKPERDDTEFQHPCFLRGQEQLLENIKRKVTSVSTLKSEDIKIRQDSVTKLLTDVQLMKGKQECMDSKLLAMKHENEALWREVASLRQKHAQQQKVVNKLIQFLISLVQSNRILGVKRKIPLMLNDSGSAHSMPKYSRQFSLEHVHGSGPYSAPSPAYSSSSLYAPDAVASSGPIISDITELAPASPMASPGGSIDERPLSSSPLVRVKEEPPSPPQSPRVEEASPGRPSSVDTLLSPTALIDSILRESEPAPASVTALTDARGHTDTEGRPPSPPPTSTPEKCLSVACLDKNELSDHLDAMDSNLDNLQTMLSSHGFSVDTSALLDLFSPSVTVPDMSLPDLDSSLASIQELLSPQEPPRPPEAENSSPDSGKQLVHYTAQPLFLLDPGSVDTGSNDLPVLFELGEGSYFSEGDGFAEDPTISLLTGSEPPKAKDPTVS

Consider ATAAAG, for which the binding signal in the test with FLI1 is 1.01 fold enrichment (6-mer frequency, TF over GST control); with ELK1, 1.01 fold enrichment (6-mer frequency, TF over GST control); in the test with GABPA it was 1.05 fold enrichment (6-mer frequency, TF over GST control); with ERG it was 1.12 fold enrichment (6-mer frequency, TF over GST control); with ELF1 it was 1.06 fold enrichment (6-mer frequency, TF over GST control); with EHF, 1.11 fold enrichment (6-mer frequency, TF over GST control). In addition, the binding signal with SPI1 is 1.21 fold enrichment (6-mer frequency, TF over GST control); with SPIB, 1.1 fold enrichment (6-mer frequency, TF over GST control); in the test with ELK3 it was 1.12 fold enrichment (6-mer frequency, TF over GST control); in the test with FEV it was 1.04 fold enrichment (6-mer frequency, TF over GST control); in the test with ETV5, 1.03 fold enrichment (6-mer frequency, TF over GST control); with HSF1 it was 1.27 fold enrichment (6-mer frequency, TF over GST control). Also, the binding signal in the test with SPIC is 1.09 fold enrichment (6-mer frequency, TF over GST control); with ELF4, 1.08 fold enrichment (6-mer frequency, TF over GST control); in the test with ELK4, 1.16 fold enrichment (6-mer frequency, TF over GST control); with ELF3, 1.02 fold enrichment (6-mer frequency, TF over GST control); in the test with CRX, 1.53 fold enrichment (6-mer frequency, TF over GST control); with ETV1, 1.04 fold enrichment (6-mer frequency, TF over GST control).
